This note sets out measurements from PubChem BioAssay AID485313 (National Center for Advancing Translational Sciences (NCATS), 2010).

About 7,600 (2.4%) of roughly 320,000 compounds were called active. Roughly 3% stayed inconclusive and do not appear here. The call rests on the fitted dose curve; in most records, active means well fitted activation curve with a large enough effect; inconclusive means small, poorly fitted or top-dose-only effect; inactive means no such curve, though single readings can be large or run the other way. Shown is part of a subset that was picked to be rich in actives. Entries that show only a call come without a potency.
Potency means the concentration at half of the fitted maximal effect.

This assay can be described thus: qHTS Assay for NPC1 Promoter Activators. Further: nearly all actives have a fitted effect of over 60% in size. The following applies: Huh7 NPC1 promoter luciferase reporter, 24 h; series mostly up to 9.22 µM. The source says:
NIH Chemical Genomics Center [NCGC] NIH Molecular Libraries Probe Production centers Network [MLPCN] MLPCN Grant: MH089375-01A1 Assay Submitter (PI): Yiannis A. Ioannou NCGC Assay Overview: Niemann Pick Type C (NPC) is a rare neurodegenerative lipidosis that is characterized by lipid storage in the endosomal/lysosomal system. Treatment modalities for this devastating disease are currently non-existent due to the severe obstacles associated with accessing the central nervous system with proteins or genes. The majority of mutations causing NPC disease are missense mutations that are distributed throughout the length of the NPC1 protein, with the most prevalent being the I1061T allele. Although NPC1 mutant proteins may be functional, they are typically trapped in the ER due to misfolding. […] We have developed and optimized a cell based luciferase reporter assay in 1536 well format for the identification of up-regulators of the mutant NPC1 promoter.
The NPC1 promoter is cloned in front of the luciferase reporter gene, therefore NPC promoter activation results in luciferase expression. Frozen stock of the NPC1 promoter transfected Huh7 cells were obtained from the laboratory of Dr. Yiannis Ioannou (The Mount Sinai School of Medicine, New York, NY). Cells were propagated and maintained at NCGC in medium containing RPMI-1640 supplemented with 10% FBS, 2mM L-glutamine, and 50ug/ml penicillin/streptomycin. Cells were harvested in and plated for assays in OP-MEM I reduced-serum medium supplemented with 10% FBS. The Amplite luciferase reporter gene assay kit was purchased from ABD Bioquest and prepared/stored according to manufacturers recommendations. qHTS Assay Setup: 1.#Dispensed 5ul of Huh7 cells stably expressing NPC1-luciferase at a density of 1500 cells per well 1536-well plates. 2.#Incubate cells at 37C, 5% CO2, and 95% humidity for 2 hours. 3.#Transferred 23nl per well of compound in DMSO solution. 4.#Incubated at 37C, 5% CO2, and 95% humidity for 24 hours. 5.#Dispensed 3ul per well of Amplite reagent(ABD Bioquest) per well. 6.#Incubate at ambient for 10 minutes. 7.#Read using the luminescence protocol on the ViewLux plate reader (Perkin Elmer).
On to `CN(Cc1ccccn1)Cc1nc(-c2ccc(Cl)cc2)no1`, for which the Potency entry was “inactive”.

`COc1ccc(S(=O)(=O)N2CCN(CC(=O)NCC3(N4CCOCC4)CCCCC3)CC2)cc1`: the Potency result was “inactive”.

For `O=C(Nc1ccc2oc(-c3ccccc3F)nc2c1)c1ccco1`, the Potency was 1580 nM (active).

Regarding `CC(=O)Nc1cccc(C(=O)OCC(=O)c2ccc3c(c2)OCO3)c1`, the Potency is 316 nM (active).

In the case of `CSCCC(NC(=O)c1ccccc1)C(=O)N1CCN(Cc2ccc(Cl)cc2)CC1` (configuration not stated), the Potency result was “inactive”.

`O=C(/C=C/c1ccc(N2CCOCC2)cc1)c1ccccc1`: the Potency was 2000 nM (active).

Consider `COc1ccc(C[C@H](C(=O)O)N2C(=O)c3ccc(C(=O)O)cc3C2=O)cc1`, for which the Potency entry was “inactive”.

As to `O=C(Nc1ccccn1)C1CCN(S(=O)(=O)c2ccc3c(c2)OCCO3)CC1`, the Potency result was “inactive”.

On to `Cc1ccc(/C=C/C(=O)OCC(=O)NCc2ccc(Cl)cc2)o1`, for which the Potency entry was “inactive”.

Consider `C[C@@H]1NC(=O)[C@@]2(C)[C@@H](c3ccccc3)[C@H]3COc4ccccc4[C@@H]3N2C1=O`, for which the Potency result was “inactive”.

With `Brc1ccc(-c2csc(N/N=C/c3ccc4c(c3)OCO4)n2)cc1`, the Potency result was “inactive”.

Consider `C(=N/Nc1cc(N2CCOCC2)nc(N2CCOCC2)n1)/c1ccccc1`, for which the Potency entry is “inactive”.

Turning to `Cc1ccc(C(=O)Cn2cc([N+](=O)[O-])nc2C)cc1`, the Potency entry was “inactive”.

`O=C1Cc2cc(S(=O)(=O)Nc3cccc(F)c3)ccc2N1`: the Potency entry is “inactive”.

For `O=C(CCNS(=O)(=O)c1ccccc1C(F)(F)F)Nc1ccncc1`, the Potency entry was “inactive”.

Consider `O=C(N/N=C/c1cccc(OCc2ccccc2)c1)c1ccc(Br)o1`, for which the Potency result was “inactive”.

For the compound `CC(=O)Nc1cccc(C(=O)OCC(=O)NCc2cc(C)c(O)c(C)c2)c1`, the Potency result is “inactive”.

`CCc1nc(Nc2ccc(NC(C)=O)cc2)c2oc3ccccc3c2n1`: the Potency result is “inactive”.

Turning to `COc1ccc(N=C(C)c2sc3ccccc3c2O)cc1`, the Potency was 708 nM (active).

As for `Cn1c(=NC(=O)C2CC2)sc2cc(F)cc(F)c21`, the Potency result is “inactive”.

`S=C1NC(c2ccccc2)=NCN1c1ccc(Br)cc1`: the Potency entry was “inactive”.

With `O=C(NCCc1ccc(F)cc1)c1ccc(S(=O)(=O)N2CCCCC2)cc1`, the Potency result was “inactive”.

Turning to `O=C(COC(=O)C1CC2CCCC(C1)C2=O)NC(=O)c1ccccc1` (configuration not stated), the Potency entry was “inactive”.

For `CCCc1cc(-c2nc(-c3ccc(C)cc3)cs2)ccn1`, the Potency entry was “inactive”.

Consider `CCN(c1ccccc1)S(=O)(=O)c1ccc(OCC(=O)N2CCCC2)cc1`, for which the Potency result was “inactive”.

On to `Cc1cc(N=Nc2ccc3ccccc3c2)ccc1O`, for which the Potency was 2240 nM (active).

Turning to `O=C(c1ccc(Cl)nc1)N1CCN(S(=O)(=O)c2ccc3c(c2)OCCO3)CC1`, the Potency entry was “inactive”.

On to `Cn1c(=NC(=O)c2ccco2)sc2cccc(F)c21`, for which the Potency was 2510 nM (active).

For `CCOc1cccc(/C=C/c2ccc3ccccc3n2)c1OC(C)=O`, the Potency is 631 nM (active).

On to `CN(CC(=O)Nc1ccc(Cl)cc1)C(=O)c1ccc(COc2ccccc2)cc1`, for which the Potency entry is “inactive”.

With `COc1ccc2cc(C(=O)O)n(CC(=O)c3ccccc3)c2c1`, the Potency entry was “inactive”.

Take `CCOC(=O)CC1(NC(=O)c2cc(COc3cncc(Cl)c3)on2)CCCCC1`: the Potency result is “inactive”.

As for `COc1ccc2nc(NC3=NCN(CC4CCCO4)CN3)nc(C)c2c1` (configuration not stated), the Potency result was “inactive”.

`COc1cccc(-c2ccc3c(c2)S(=O)(=O)c2cccc(C(=O)O)c2C3=O)c1OC`: the Potency result is “inactive”.

In the case of `O=C(Nc1ccc(Br)cn1)c1ccc([N+](=O)[O-])o1`, the Potency entry is “inactive”.

As for `COc1ccc(Cl)cc1NC(=O)CN(C)CC(=O)Nc1ccc2c(c1)OCO2`, the Potency result is “inactive”.

As to `CCN(CC)C(=O)N(CC)Cc1ccccc1`, the Potency result is “inactive”.

Consider `CC(C)N(Cc1nnc(-c2ccccc2Br)o1)C(=O)c1cc(Cl)nc2ccccc12`, for which the Potency entry was “inactive”.

As for `CC(=NCc1ccco1)c1c(C(F)(F)F)[nH]n(-c2nc3ccccc3s2)c1=O`, the Potency was 2240 nM (active).

With `NC(=O)c1cc2ccccc2o/c1=N/NC(=O)c1cccc(F)c1`, the Potency entry was “inactive”.

As for `CC1CC(C)CN(C(=O)COC(=O)c2ccc3ncsc3c2)C1` (configuration not stated), the Potency result is “inactive”.

As to `COc1cc2ccccc2cc1C(=O)Nc1ccncc1`, the Potency entry was “inactive”.

For the compound `O=C(c1ccncc1)N1CCN(c2ccc3ccccc3n2)CC1`, the Potency result is “inactive”.

Consider `O=C(Nc1ccccc1N1CCN(c2ccccc2)CC1)c1cccc(F)c1`, for which the Potency result is “inactive”.

Regarding `CCc1ccc(NC(=O)Cn2ncn3c(cc4ccccc43)c2=O)cc1`, the Potency result was “inactive”.

As for `Cc1ccc(Nc2nnc(SCC(=O)c3cc4ccccc4o3)s2)cc1C`, the Potency result was “inactive”.

As to `CC(C)c1ccc(Nc2nnc(SCC(=O)c3nnc(-c4ccccc4)o3)s2)cc1`, the Potency is 3980 nM (active).

Regarding `O=C(Nc1cccnc1Cl)c1cc(-c2cccc(Cl)c2)on1`, the Potency entry was “inactive”.

Turning to `CCOc1ccc(-c2nnc(-c3ccco3)o2)cc1`, the Potency is 631 nM (active).

For `CC(=O)c1sc(N/N=C/c2ccc(C(C)C)cc2)nc1C`, the Potency is 1000 nM (active).

Take `Cn1c(-c2ccc(F)cc2)cc2onc(-c3ccccc3Cl)c2c1=O`: the Potency is 1580 nM (active).

Take `O=C(Nc1ccon1)c1cccc(Cl)c1`: the Potency result is “inactive”.
